The record followed here is ChEMBL document CHEMBL3988442, “University of Dundee, Small-Polar-MMV Screening Library” (2021).

The target of this assay is T1, Methionyl-tRNA synthetase, putative (Leishmania donovani (strain BPK282A1)) (UniProt E9BF75).
T1 sequence (whole entry): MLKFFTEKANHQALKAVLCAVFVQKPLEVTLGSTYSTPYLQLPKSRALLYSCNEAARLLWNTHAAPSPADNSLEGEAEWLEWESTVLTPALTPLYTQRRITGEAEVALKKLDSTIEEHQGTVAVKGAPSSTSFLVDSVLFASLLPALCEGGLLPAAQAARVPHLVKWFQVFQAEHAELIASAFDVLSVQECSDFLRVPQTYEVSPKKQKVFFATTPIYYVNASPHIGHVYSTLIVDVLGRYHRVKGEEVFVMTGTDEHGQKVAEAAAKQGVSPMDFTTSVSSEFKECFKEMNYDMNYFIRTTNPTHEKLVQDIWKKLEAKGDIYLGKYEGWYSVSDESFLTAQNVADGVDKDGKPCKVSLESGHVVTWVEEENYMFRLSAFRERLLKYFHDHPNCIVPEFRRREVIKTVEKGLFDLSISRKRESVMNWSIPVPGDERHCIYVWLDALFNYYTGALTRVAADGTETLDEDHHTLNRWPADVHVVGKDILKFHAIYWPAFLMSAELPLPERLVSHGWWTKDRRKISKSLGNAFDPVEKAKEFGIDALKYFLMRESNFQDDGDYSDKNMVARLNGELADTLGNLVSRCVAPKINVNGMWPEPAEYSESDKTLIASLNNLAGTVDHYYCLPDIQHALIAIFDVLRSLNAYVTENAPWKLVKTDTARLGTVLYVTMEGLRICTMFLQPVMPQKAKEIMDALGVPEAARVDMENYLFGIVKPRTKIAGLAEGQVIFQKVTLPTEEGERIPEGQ
As to the kind of experiment: Leishmania donovani Methionine tRNA synthetase (LdMetRS):v7. Dose response assay. It counts as functional. Details: conc 80 nM, time 150 minutes.

`Cc1cc(C)n(C2CN(CC(=O)N(C)Cc3cnn(C)c3)C2)n1`: the PXC50 is, setting by setting: (BOTTOM 1.685263138, HILLSLOPE 1.431243041, MAX_EFFECT 59.07590759, TOP 100.0) 4.06; (MAX_EFFECT 33.33333333) < 4; (MAX_EFFECT 44.80286738) < 4.

The molecule `COc1ccc(C)cc1CN1CCC(c2cc3ncccc3cn2)CC1` yielded a PXC50 (BOTTOM 4.302486836, HILLSLOPE 1.43779927, MAX_EFFECT 88.21490468, TOP 100.0) of 4.58; a PXC50 (BOTTOM 8.282667515, HILLSLOPE 1.048150925, MAX_EFFECT 85.90604027, TOP 109.7015184) of 4.5; a PXC50 (BOTTOM -10.94583239, HILLSLOPE 1.338598097, MAX_EFFECT 90.27777778, TOP 104.5409309) of 4.59.

For `Cn1ncc2c(NCCO)nc(Nc3ccc(O)cc3)nc21`, the PXC50 (MAX_EFFECT 7.728337237) is < 4, the PXC50 (MAX_EFFECT 8.34914611) was < 4 and the PXC50 (MAX_EFFECT 13.02428256) is < 4.

For `CCc1cccc(Nc2nc(NCCO)c3cnn(C)c3n2)c1`, the PXC50 runs as follows: (MAX_EFFECT 6.404958678) < 4; (MAX_EFFECT 25.11013216) < 4; (MAX_EFFECT 42.00385356) < 4.

As to `OCCCNc1ccnc(Nc2cccc(C(F)(F)F)c2)n1`, the PXC50 by setting is: (BOTTOM -1.471323434, HILLSLOPE 0.842843203, MAX_EFFECT 51.77570093, TOP 92.13190163) 4.16; (BOTTOM -3.274011796, HILLSLOPE 1.62633592, MAX_EFFECT 57.93991416, TOP 100.0) 4.09; (MAX_EFFECT 49.40617577) < 4.

With `CC(CO)Nc1nc(Nc2cccc(C(F)(F)F)c2)nc2c1cnn2C` (centres undefined), the PXC50 was < 4 (MAX_EFFECT 16.69829222), < 4 (MAX_EFFECT 21.69811321) and < 4 (MAX_EFFECT 22.37442922).

Turning to `Cn1ncc2c(N3CCOCC3)nc(Nc3ccc(F)c(F)c3)nc21`, the PXC50 runs as follows: (BOTTOM 9.319609168, HILLSLOPE 1.297043796, MAX_EFFECT 53.57833656, TOP 67.28849304) 5.29; (MAX_EFFECT 10.12396694) < 4; (MAX_EFFECT 42.73127753) < 4.

Regarding `C1CCCN(CC2CCCN(Cc3noc(C4CC4)n3)C2)CC1` (centres undefined), the PXC50 runs as follows: (BOTTOM 4.352296135, HILLSLOPE 1.766055102, MAX_EFFECT 53.69127517, TOP 86.72954931) 4.1; (BOTTOM 8.24905968, HILLSLOPE 1.172496443, MAX_EFFECT 57.63888889, TOP 100.0) 4.05; (MAX_EFFECT 48.70017331) < 4.

Regarding `Cc1cc(Nc2ccc(F)c(F)c2)nc(NCCO)n1`, the PXC50 is, setting by setting: (BOTTOM -0.152929864, HILLSLOPE 0.883857243, MAX_EFFECT 83.3655706, TOP 93.53791092) 5.04; (BOTTOM -2.585097693, HILLSLOPE 0.96868989, MAX_EFFECT 84.50413223, TOP 95.81491094) 4.9; (BOTTOM -4.028659836, HILLSLOPE 0.891804294, MAX_EFFECT 83.70044053, TOP 100.2402145) 4.82.

With `Cc1cc(Nc2nc(NCCO)c3cnn(C)c3n2)cc(C(F)(F)F)c1`, the PXC50 (MAX_EFFECT 17.18061674) is < 4, the PXC50 (MAX_EFFECT 18.76208897) was < 4 and the PXC50 (MAX_EFFECT 22.9338843) is < 4.

`CCc1[nH]c2c(CNc3cncc(C(=O)OC)n3)cc(C)cc2c1C`: the PXC50 (MAX_EFFECT 7.798960139) was < 4, the PXC50 (MAX_EFFECT 45.13888889) was < 4 and the PXC50 (MAX_EFFECT 45.63758389) was < 4.

`Cn1ncc2c(NCCS(C)(=O)=O)nc(Nc3ccc(F)c(F)c3)nc21`: the PXC50 runs as follows: (MAX_EFFECT 19.95249406) < 4; (MAX_EFFECT 30.90128755) < 4; (MAX_EFFECT 33.0754352) < 4.

Turning to `Cc1nc(CN(C)C(=O)c2ccc(Cn3cnnn3)cc2)cs1`, the PXC50 is, setting by setting: (MAX_EFFECT 1.360544218) < 4; (MAX_EFFECT 4.347826087) < 4; (MAX_EFFECT 4.72854641) < 4.

Regarding `Cn1ccnc1CN(CCO)C(=O)C1CCN(C(=O)C2CC2)CC1`, the PXC50 is < 4 (MAX_EFFECT 3.401360544), < 4 (MAX_EFFECT 4.347826087) and < 4 (MAX_EFFECT 10.33274956).

Take `OCCNc1nc(Nc2ccc(F)c(F)c2)nc2ccsc12`: the PXC50 (BOTTOM 1.719198718, HILLSLOPE 0.904710071, MAX_EFFECT 90.94412331, TOP 99.0565164) stood at 5.18; the PXC50 (BOTTOM 2.94588064, HILLSLOPE 1.041078654, MAX_EFFECT 85.02202643, TOP 89.21565971) was found to be 5.26; the PXC50 (BOTTOM 5.256543605, HILLSLOPE 0.944714137, MAX_EFFECT 88.2231405, TOP 97.0813666) was 5.17.

`Cn1ncc2c(Nc3ccc(F)c(F)c3)nc(NCCO)nc21`: the PXC50 by setting is: (MAX_EFFECT 4.750593824) < 4; (MAX_EFFECT 5.660377358) < 4; (MAX_EFFECT 14.59227468) < 4.

On to `COc1cnc(Nc2ccc(F)c(F)c2)nc1NCCO`, for which the PXC50 came to 5.21 (BOTTOM 1.119092506, HILLSLOPE 0.867597172, MAX_EFFECT 78.41409692, TOP 85.56949583); 4.95 (BOTTOM 1.563075745, HILLSLOPE 0.960019265, MAX_EFFECT 80.27079304, TOP 89.78065845); 5.14 (BOTTOM 4.457946708, HILLSLOPE 0.924831459, MAX_EFFECT 80.78512397, TOP 87.63131575).

As for `CC(C)c1ccc(CS(=O)(=O)Cc2nc(N)nc(N(C)C)n2)cc1`, the PXC50 runs as follows: (MAX_EFFECT 8.163265306) < 4; (MAX_EFFECT 10.86956522) < 4; (MAX_EFFECT 13.83537653) < 4.
